Results taken from PubChem BioAssay (EPA / NIEHS).
“And” between values parts separate entries of the source, which are not always exact repeats. Equal values may be shown once. Some structures have more than one record in an assay (separate samples or runs), and their calls can disagree. The source made the active and inactive calls. Rule for the calls: active = hit-call score of the fitted dose curve at least 0.9, where 1 is the maximum; inactive = score below 0.9.

Tests used:
[1] = read-out: Tumor necrosis factor receptor superfamily member 6 (Homo sapiens) (UniProt P25445); assay: LTEA_HepaRG_FAS: Life Technologies and Expression Analysis (LTEA) Assay for Fas cell surface death receptor (FAS) using HepaRG (AID 2283447); details: mRNA level, 48 h; actives raise or lower the signal
Outline: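 FAS transcript level was measured by TaqMan qRT-PCR against three housekeeping genes after 48 h chemical exposure. Cells were HepaRG, 0.5% DMSO vehicle, with a top concentration of 100 uM and half-log dilutions over eight points, in duplicate.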

[2] = read-out: Cyclin Dependent Kinase Inhibitor 1A (CDKN1A), CDKN1A (gene 1026); assay: LTEA_HepaRG_CDKN1A: Life Technologies and Expression Analysis (LTEA) Assay for Cyclin Dependent Kinase Inhibitor 1A (CDKN1A) using HepaRG (AID 2283450); details: mRNA level, 48 h; actives raise or lower the signal
Outline: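 Gain or loss of CDKN1A transcript is scored by bidirectional fitting against 0.5% DMSO vehicle. Human HepaRG cultures receive chemicals for 48 h across an 8-point series peaking at 100 uM; expression comes from qRT-PCR.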

[3] = read-out: Cyclin D1 (CCND1), CCND1 (gene 595); assay: LTEA_HepaRG_CCND1: Life Technologies and Expression Analysis (LTEA) Assay for Cyclin D1 (CCND1) using HepaRG (AID 2283451); details: mRNA level, 48 h; actives raise or lower the signal;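 for AC50: differentiated human HepaRG liver cells in serum-free induction medium; TaqMan qRT-PCR transcript level normalised to ACTB GAPDH and POLR2A housekeeping genes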
Outline: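 Expression change is measured by qRT-PCR in HepaRG cells after 48 h treatment across eight concentrations topping at 100 uM, with duplicate wells and DMSO (0.5%) serving as baseline for bidirectional fitting.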

[4] = read-out: catalase (CAT), CAT (gene 847); assay: LTEA_HepaRG_CAT: Life Technologies and Expression Analysis (LTEA) Assay for catalase (CAT) using HepaRG (AID 2283452); details: mRNA level, 48 h; actives raise or lower the signal;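 for AC50: TaqMan qRT-PCR signal normalized to ACTB GAPDH and POLR2A housekeeping genes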
Outline: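 Expression of CAT was quantified by TaqMan qRT-PCR with ACTB/GAPDH/POLR2A normalization after 48 h chemical exposure of HepaRG. Eight-point half-log series, top 100 uM, in 0.5% DMSO; gain or loss fitted against vehicle.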

[5] = read-out: flavin-containing dimethylaniline monooxygenases 3 (FMO3), FMO3 (gene 2328); assay: LTEA_HepaRG_FMO3: Life Technologies and Expression Analysis (LTEA) Assay for flavin-containing dimethylaniline monooxygenases 3 (FMO3) using HepaRG (AID 2283453); details: mRNA level, 48 h; actives raise or lower the signal;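 for AC50: differentiated human HepaRG liver cells in serum-free induction medium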
Outline: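 FMO3 transcript quantified by TaqMan qRT-PCR against three housekeeping genes after 48 h chemical exposure of HepaRG cells. Eight-point half-log series, top 100 uM, 0.5% DMSO vehicle; phenobarbital 1mM induction control; up- or down-regulation fitted.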

[6] = read-out: CFLAR gene, CFLAR (gene 8837); assay: LTEA_HepaRG_CFLAR: Life Technologies and Expression Analysis (LTEA) Assay for CFLAR gene using HepaRG (AID 2283455); details: mRNA level, 48 h; actives raise or lower the signal
Outline: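 Transcript level by qRT-PCR (normalized to ACTB, GAPDH and POLR2A) after 48 h chemical exposure of HepaRG cells, top concentration 100 uM with half-log steps, 0.5% DMSO vehicle, duplicates; fitted bidirectionally against DMSO baseline.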

[7] = read-out: Forkhead box O1 (FOXO1), FOXO1 (gene 2308); assay: LTEA_HepaRG_FOXO1: Life Technologies and Expression Analysis (LTEA) Assay for Forkhead box O1 (FOXO1) using HepaRG (AID 2283456); details: mRNA level, 48 h; actives raise or lower the signal
Outline: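 FOXO1 transcript quantified by qRT-PCR after 48 h chemical exposure (top 100 uM, half-log steps, 0.5% DMSO) of HepaRG cells, housekeeping-normalized (ACTB/GAPDH/POLR2A). Changes fitted in both directions relative to vehicle.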

[8] = read-out: growth arrest and DNA damage 45 (GADD45A), GADD45A (gene 1647); assay: LTEA_HepaRG_GADD45A: Life Technologies and Expression Analysis (LTEA) Assay for growth arrest and DNA damage 45 (GADD45A) using HepaRG (AID 2283458); details: mRNA level, 48 h; actives raise or lower the signal
Outline: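 Transcript induction or loss, quantified by TaqMan qRT-PCR against three housekeeping genes, is the read-out. HepaRG cells received chemicals for 48 h across eight half-log concentrations from 100 uM in 0.5% DMSO; gain and loss fitted relative to DMSO.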

[9] = read-out: Forkhead box O3 (FOXO3), FOXO3 (gene 2309); assay: LTEA_HepaRG_FOXO3: Life Technologies and Expression Analysis (LTEA) Assay for Forkhead box O3 (FOXO3) using HepaRG (AID 2283459); details: mRNA level, 48 h; actives raise or lower the signal
Outline: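 FOXO3 transcript measured by qRT-PCR (normalized to ACTB, GAPDH, POLR2A) after 48 h exposure of HepaRG cells in serum-free induction medium. Duplicates, eight half-log concentrations up to 100 uM, 0.5% DMSO; gain or loss fitted against DMSO.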

[10] = read-out: ABC Transporter (ABCB1), ABCB1 (gene 5243); assay: LTEA_HepaRG_ABCB1: Life Technologies and Expression Analysis (LTEA) Assay for ABC Transporter (ABCB1) using HepaRG (AID 2283460); details: mRNA level, 48 h; actives raise or lower the signal
Outline: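 ABCB1 transcript level measured by TaqMan qRT-PCR against three housekeeping genes after 48 h chemical exposure of differentiated HepaRG cells. Top concentration 100 uM, half-log steps, eight points, 0.5% DMSO vehicle; bidirectional fit relative to DMSO.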

[11] = CEETOX_H295R_ESTRADIOL: CeeTox H295R High-throughput Steroidogenesis Assay for Estradiol (AID 2283440); details: actives raise or lower the signal;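 note: estradiol secreted into medium quantified by LC-MS/MS after dansyl derivatisation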
Outline: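 Readout is estradiol in conditioned medium, quantified by reverse-phase HPLC-MS/MS against a 7-point standard curve. Cells: H295R, forskolin-stimulated, then dosed 48 h in 0.1% DMSO; activity fitted in both directions relative to DMSO.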

[12] = CEETOX_H295R_ESTRONE: CeeTox H295R High-throughput Steroidogenesis Assay for Estrone (AID 2283441); details: actives raise or lower the signal
Outline: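 Estrone secreted into medium quantified by LC-MS/MS after dansyl chloride derivatization, following 48 h chemical exposure (0.1% DMSO final) of forskolin-prestimulated (10 uM, 48 h) H295R cells; gain or loss fitted against DMSO; MTT viability in same wells.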

[13] = CEETOX_H295R_PROG: CeeTox H295R High-throughput Steroidogenesis Assay for Progesterone (PROG) (AID 2283442); details: actives raise or lower the signal;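 for AC50: human H295R adrenal cells primed with 10 µM forskolin before dosing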
Outline: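 Measured analyte is progesterone secreted by H295R cells at 48 h of chemical treatment, following 10 uM forskolin priming. Quantitation used HPLC-MS/MS against a 7-point standard curve; cytotoxicity was checked by MTT absorbance.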

[14] = read-out: Cytochrome P450 (CYP1A1), CYP1A1 (gene 1543); assay: LTEA_HepaRG_CYP1A1: Life Technologies and Expression Analysis (LTEA) Assay for Cytochrome P450 (CYP1A1) using HepaRG (AID 2283454); details: mRNA level, 48 h; actives raise or lower the signal
Outline: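 Using HepaRG cultures with 0.5% DMSO as vehicle, eight-concentration exposures (max 100 uM) lasted 48 h. Transcript levels were measured by TaqMan qRT-PCR and normalized to ACTB, GAPDH and POLR2A.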

[15] = read-out: Fatty acid synthase (Homo sapiens) (UniProt P49327); assay: LTEA_HepaRG_FASN: Life Technologies and Expression Analysis (LTEA) Assay for Fatty Acid Synthase (FASN) using HepaRG (AID 2283448); details: mRNA level, 48 h; actives raise or lower the signal;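 note: differentiated human HepaRG liver cells in serum-free induction medium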
Outline: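 Cells were plated, cultured 48 h, switched to serum-free induction medium, then dosed in duplicate (max 100 uM, half-log dilutions, 0.5% DMSO) for 48 h. RNA was then isolated and FASN quantified by qRT-PCR.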

[16] = CEETOX_H295R_CORTIC: CeeTox H295R High-throughput Steroidogenesis Assay for Corticosterone (CORTIC) (AID 2283437); details: actives raise or lower the signal
Outline: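 Medium corticosterone was quantified by tandem mass spectrometry following 48 hours of chemical exposure (0.1% DMSO) in human H295R cells previously stimulated 48 hours with 10 uM forskolin. Viability checked by MTT; chemicals diluted and retested when viability fell below 70%.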

[17] = CEETOX_H295R_CORTISOL: CeeTox H295R High-throughput Steroidogenesis Assay for Cortisol (AID 2283438); details: actives raise or lower the signal
Outline: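 Cortisol synthesis by H295R cells is measured 48 h after chemical dosing, following a 48 h stimulation with 10 uM forskolin. Hormone is extracted and quantified by HPLC-MS/MS, and activity is fitted bidirectionally against the DMSO control.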

[18] = CEETOX_H295R_DOC: CeeTox H295R High-throughput Steroidogenesis Assay for DOC (AID 2283439); details: actives raise or lower the signal
Outline: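 Steps: seed H295R, adhere overnight; 10 uM forskolin 48 h; replace with chemical medium (0.1% DMSO) 48 h; collect medium, MTBE extraction, HPLC-MS/MS for DOC. Viability then checked by MTT; cytotoxic chemicals diluted until viability ≥70%.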

Measured: AC50

Sequence of Fatty acid synthase (Homo sapiens) (P49327 whole entry, looked up): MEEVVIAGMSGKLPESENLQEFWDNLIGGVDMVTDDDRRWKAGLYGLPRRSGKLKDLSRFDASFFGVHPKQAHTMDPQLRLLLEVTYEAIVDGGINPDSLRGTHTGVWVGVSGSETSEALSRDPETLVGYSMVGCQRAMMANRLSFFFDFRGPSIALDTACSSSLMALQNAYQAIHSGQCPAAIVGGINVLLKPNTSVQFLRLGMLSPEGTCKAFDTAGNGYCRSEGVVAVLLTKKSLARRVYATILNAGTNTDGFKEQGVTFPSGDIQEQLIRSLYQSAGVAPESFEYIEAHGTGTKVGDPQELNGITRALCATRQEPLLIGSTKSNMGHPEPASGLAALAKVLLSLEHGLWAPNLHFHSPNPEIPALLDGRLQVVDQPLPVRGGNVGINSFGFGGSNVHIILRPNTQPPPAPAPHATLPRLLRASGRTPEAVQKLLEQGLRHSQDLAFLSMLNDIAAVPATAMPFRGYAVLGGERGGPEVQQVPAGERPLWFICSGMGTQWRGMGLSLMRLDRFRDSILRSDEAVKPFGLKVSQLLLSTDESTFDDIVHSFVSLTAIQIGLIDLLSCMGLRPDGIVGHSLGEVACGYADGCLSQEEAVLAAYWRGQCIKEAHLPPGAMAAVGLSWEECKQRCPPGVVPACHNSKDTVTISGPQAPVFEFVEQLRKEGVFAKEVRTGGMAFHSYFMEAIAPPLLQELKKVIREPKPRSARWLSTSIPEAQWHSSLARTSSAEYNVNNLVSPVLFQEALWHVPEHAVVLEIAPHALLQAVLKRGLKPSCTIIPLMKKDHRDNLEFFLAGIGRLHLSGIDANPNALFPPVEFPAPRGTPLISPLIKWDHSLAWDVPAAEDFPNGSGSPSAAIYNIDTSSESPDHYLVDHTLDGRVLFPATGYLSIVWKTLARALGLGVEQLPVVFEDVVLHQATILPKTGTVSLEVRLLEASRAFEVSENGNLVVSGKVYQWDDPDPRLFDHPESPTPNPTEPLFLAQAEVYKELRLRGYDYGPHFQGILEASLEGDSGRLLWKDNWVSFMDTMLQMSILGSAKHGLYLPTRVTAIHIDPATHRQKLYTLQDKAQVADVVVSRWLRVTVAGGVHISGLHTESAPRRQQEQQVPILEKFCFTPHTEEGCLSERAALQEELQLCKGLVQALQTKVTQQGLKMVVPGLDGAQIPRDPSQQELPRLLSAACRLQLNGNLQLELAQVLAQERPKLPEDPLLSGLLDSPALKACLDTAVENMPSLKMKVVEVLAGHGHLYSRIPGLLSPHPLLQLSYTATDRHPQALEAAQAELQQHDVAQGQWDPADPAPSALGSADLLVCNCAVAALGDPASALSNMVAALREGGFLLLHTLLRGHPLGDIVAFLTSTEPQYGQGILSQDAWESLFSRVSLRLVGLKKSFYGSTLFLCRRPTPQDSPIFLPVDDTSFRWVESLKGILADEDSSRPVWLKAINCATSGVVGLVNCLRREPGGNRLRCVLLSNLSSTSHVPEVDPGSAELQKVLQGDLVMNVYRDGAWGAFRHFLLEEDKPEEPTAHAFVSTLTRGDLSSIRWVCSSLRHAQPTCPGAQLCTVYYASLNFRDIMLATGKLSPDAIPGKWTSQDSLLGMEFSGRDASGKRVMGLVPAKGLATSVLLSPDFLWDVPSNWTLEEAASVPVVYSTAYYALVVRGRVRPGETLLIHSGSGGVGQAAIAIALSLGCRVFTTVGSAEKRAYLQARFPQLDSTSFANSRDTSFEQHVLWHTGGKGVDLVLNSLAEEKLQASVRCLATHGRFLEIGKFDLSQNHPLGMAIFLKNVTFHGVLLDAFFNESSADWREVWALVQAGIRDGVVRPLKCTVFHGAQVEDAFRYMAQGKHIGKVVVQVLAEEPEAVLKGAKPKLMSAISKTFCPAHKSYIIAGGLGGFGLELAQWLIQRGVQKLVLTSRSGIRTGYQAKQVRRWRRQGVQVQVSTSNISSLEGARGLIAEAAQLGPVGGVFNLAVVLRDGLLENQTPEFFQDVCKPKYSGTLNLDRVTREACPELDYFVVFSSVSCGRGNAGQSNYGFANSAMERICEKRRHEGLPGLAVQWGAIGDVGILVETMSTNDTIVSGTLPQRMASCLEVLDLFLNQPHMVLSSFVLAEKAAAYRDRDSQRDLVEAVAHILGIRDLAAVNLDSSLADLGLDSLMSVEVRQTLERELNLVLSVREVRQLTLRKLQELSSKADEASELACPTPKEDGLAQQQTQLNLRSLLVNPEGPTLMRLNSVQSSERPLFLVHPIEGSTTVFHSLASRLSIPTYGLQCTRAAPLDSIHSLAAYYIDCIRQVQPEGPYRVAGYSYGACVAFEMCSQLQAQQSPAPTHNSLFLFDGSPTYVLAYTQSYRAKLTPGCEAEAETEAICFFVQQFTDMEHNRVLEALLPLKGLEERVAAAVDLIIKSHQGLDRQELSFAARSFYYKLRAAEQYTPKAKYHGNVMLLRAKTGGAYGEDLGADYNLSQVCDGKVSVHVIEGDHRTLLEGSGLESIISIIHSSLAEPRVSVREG

OCCOc1ccccc1
inactive: [1] | [2] | [3] | [4] | [5] | [6] | [7] | [8] | [9] | [10]

CCC(C)(NC(=O)c1cc(Cl)c(C)c(Cl)c1)C(=O)CCl (centres undefined)
inactive: [2] | [7] | [9]
active: [1] 92.4 µM | [3] 77.8 µM | [4] 71 µM | [5] 80.2 µM | [6] 86.5 µM | [8] 89.8 µM | [10] 89.8 µM

O=C1c2ccccc2C(=O)N1SC(Cl)(Cl)Cl
not listed: [14] | [15] | [16] | [17] | [18]
inactive: all other assays above

N#CN
inactive: [1] | [2] | [3] | [4] | [5] | [6] | [7] | [8] | [9] | [10]

COP(=O)(OC)OC=C(Cl)Cl
inactive: [1] | [2] | [3] | [4] | [5] | [6] | [7] | [8] | [9] | [10]

COP(=S)(OC)Oc1ccc([N+](=O)[O-])cc1
active: [13] 9.85 µM | [14] 44.2 µM
not listed: [15] | [16] | [17] | [18]
inactive: all other assays above

ClC1C(Cl)C(Cl)C(Cl)C(Cl)C1Cl (centres undefined)
inactive: [1] | [2] | [3] | [4] | [5] | [6] | [7] | [8] | [9]
active: [10] 1.54 µM and 4.45 µM

Cc1[nH]c(=O)n(C(C)(C)C)c(=O)c1Cl
active: [15] 68.9 µM | [14] 24.1 µM | [9] 50 µM
not listed: [11] | [12] | [13] | [16] | [17] | [18]
inactive: all other assays above

CCOCN(C(=O)CCl)c1c(C)cccc1CC
active: [4] 80 µM | [5] 78.7 µM
inactive: [1] | [2] | [3] | [6] | [7] | [8] | [9] | [10]

CC1(c2ccc(Oc3ccccc3)cc2)OC(=O)N(Nc2ccccc2)C1=O (centres undefined)
active: [1] 1.02 µM | [2] 9.7 µM | [4] 12.7 µM | [5] 24.4 µM | [7] 50.2 µM | [8] 13 µM | [9] 4.78 µM
inactive: [3] | [6] | [10]

CCOC1Oc2ccc(OS(C)(=O)=O)cc2C1(C)C (centres undefined)
active: [2] 87.1 µM | [3] 76.1 µM | [4] 74.1 µM | [5] 78.3 µM | [7] 50 µM | [8] 89.7 µM | [10] 35.2 µM
inactive: [1] | [6] | [9]

CN1CSC(=S)N(C)C1
inactive: [1] | [2] | [3] | [4] | [5] | [6] | [7] | [8] | [9] | [10]

CC[C@H](C)[C@H]1O[C@]2(C=C[C@@H]1C)C[C@@H]1C[C@@H](C/C=C(\C)[C@@H](O[C@H]3C[C@H](OC)[C@@H](O[C@H]4C[C@H](OC)[C@@H](O)[C@H](C)O4)[C@H](C)O3)[C@@H](C)/C=C/C=C3\CO[C@@H]4[C@H](O)C(C)=C[C@@H](C(=O)O1)[C@]34O)O2 (tested in a mixture with another compound)
active: [2] 7.59 µM | [4] 10.5 µM | [5] 14 µM | [6] 30.2 µM | [7] 17.5 µM | [10] 55.2 µM
inactive: [16] | [17] | [18] | [13] | [3] | [8] | [9]

O=C(O)C(F)(F)C(F)(F)C(F)(F)C(F)(F)C(F)(F)C(F)(F)C(F)(F)F
inactive: [1] | [2] | [3] | [4] | [5] | [6] | [7] | [8] | [9] | [10]
active: [4] 23.3 µM | [7] 50 µM

O=S1OCC2C(CO1)C1(Cl)C(Cl)=C(Cl)C2(Cl)C1(Cl)Cl (centres undefined)
active: [2] 79.1 µM | [4] 52.3 µM | [5] 83.4 µM | [14] 50 µM
inactive: [1] | [3] | [6] | [7] | [8] | [9] | [10]

O=S(=O)(O)C(F)(F)C(F)(F)C(F)(F)C(F)(F)C(F)(F)C(F)(F)C(F)(F)C(F)(F)F
inactive: [1] | [2] | [3] | [4] | [6] | [7] | [8] | [9] | [10]
active: [3] 18.5 µM and 22.3 µM and 12.3 µM | [4] 84 µM | [6] 13.2 µM | [7] 13.3 µM

CC(C)(C)C(O)C(Oc1ccc(Cl)cc1)n1cncn1 (centres undefined)
active: [10] 4.64 µM and 7.44 µM and 3.5 µM
not listed: [11] | [12] | [14] | [15] | [16] | [17] | [18]
inactive: all other assays above

O=C(O)CCCOc1ccc(Cl)cc1Cl
inactive: [1] | [2] | [3] | [4] | [5] | [6] | [7] | [8] | [9] | [10]
